# Source: PubChem (National Center for Advancing Translational Sciences (NCATS))
# aSyn rescue: qHTS of alpha-syn Inhibitors; Yeast expressing alpha-synuclein, growth rescue, BacTiter-Glo, 24 h; Potency, µM (titrated, usually from 46.1 µM), inactives show at the top dose growth rescue (activation), actives largely listed as activators; hit rate 0.14% among 370,000; AID 652106, 2013; note: % of control where 0% means no effect; nearly all actives have a fitted effect of over 65% in size
#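 Galactose-induced alpha-syn yeast (OD600=0.02, raffinose-pregrown) + pinned cpd, 24 hr, 30 deg C; growth by BacTiter-Glo luminescence. Growth restoration scores as activation.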
# S-ASM inh: Inhibitors of Secretory Acid Sphingomyelinase (S-ASM): qHTS. placental ASM, HMU-PC fluorogenic substrate, 60 min. hit rate 0.006% among 340,000. Potency, µM (doses to about 57.5 µM), for inactives: at the highest dose activity change, negative = inhibition, most hits filed as inhibitors. AID 504937, 2011
# Target sequence (P17405 47-631 limits assumed): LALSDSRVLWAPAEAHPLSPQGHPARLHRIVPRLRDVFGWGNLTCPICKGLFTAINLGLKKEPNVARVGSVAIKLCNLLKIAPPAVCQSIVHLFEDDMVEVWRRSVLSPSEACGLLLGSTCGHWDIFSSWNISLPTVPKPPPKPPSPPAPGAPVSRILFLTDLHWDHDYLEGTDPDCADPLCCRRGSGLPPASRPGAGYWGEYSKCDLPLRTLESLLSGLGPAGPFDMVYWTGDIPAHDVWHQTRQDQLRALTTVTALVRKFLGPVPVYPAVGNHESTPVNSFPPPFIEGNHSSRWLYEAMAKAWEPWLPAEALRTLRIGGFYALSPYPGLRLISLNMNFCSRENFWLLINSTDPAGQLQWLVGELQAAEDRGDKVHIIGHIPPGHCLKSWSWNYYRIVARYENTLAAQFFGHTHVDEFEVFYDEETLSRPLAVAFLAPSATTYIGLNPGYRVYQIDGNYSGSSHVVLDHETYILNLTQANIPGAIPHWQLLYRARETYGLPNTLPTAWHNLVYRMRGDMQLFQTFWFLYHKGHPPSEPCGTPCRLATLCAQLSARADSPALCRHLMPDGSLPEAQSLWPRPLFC
#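 HMU-PC0 cleavage (9 uM final) by human placental ASM, 60 min at 37 °C following 10 min compound exposure at RT; stopped at pH 10, fluorescence Ex 386/Em 447 nm.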
# Abeta rescue: qHTS for compounds that reverse cellular toxicity of Amyloid beta (A-beta) peptide in yeast: Primary Screen; hit rate 0.063% among 410,000; Potency, µM (titrated, usually from 46.1 µM), actives largely listed as activators; yeast expressing A-beta42, growth rescue, OD600, 48 h; response scale: 0% DMSO, 100% iron-clioquinol control; note: nearly all actives have a fitted effect of over 55% in size
#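 Yeast growth medium received pinned compounds, then yeast cells expressing toxic A-beta were added; plates incubated at 30 C for 48 hr. Growth read as absorbance at 600 nm, normalized to DMSO and equimolar FeCl3 plus clioquinol controls.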
# TDP43 rescue: qHTS of TDP-43 Inhibitors; Potency, µM (top dose mostly 46.1 µM), for the others: top-dose growth rescue (activation), usual class: activators; hit rate 1.8% among 410,000; AID 652104, 2013; TDP-43 expressing yeast growth rescue, BacTiter-Glo, 24 h; note: % of control where 0% means no effect; nearly all actives have a fitted effect of over 50% in size
#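 Luminescence from BacTiter-Glo reports growth of TDP-43-expressing yeast after 24 hr at 30 deg C with compound. Cells were raffinose-pregrown to mid-log, then seeded in galactose medium at OD600=0.02.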
# Rango complex inh: qHTS Assay for Inhibitors of Rango (Ran-regulated importin-beta cargo) - Importin beta complex formation; Importin subunit beta-1 (Homo sapiens), Q14974; Rango CFP/YFP FRET sensor + importin beta, 45 min; Potency, µM (titrated, usually from 92.2 µM), without a hit: at the highest dose inhibition of complex formation; hit rate 0.031% among 340,000; AID 540263, 2011; calls by dose curve;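 note: 0% = DMSO wells and 100% = buffer wells lacking importin beta; nearly all actives have a fitted effect of over 15% in size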
#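 Inhibition scored from the CFP 486 nm/YFP 530 nm FRET ratio 45 min after adding 0.125 microM importin beta to 50 nM Rango biosensor preincubated 5 min with compound (room temperature, PBS with DTT, Tween-20, BSA). No-importin wells as positive control.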
# Rango dissoc inh: qHTS Assay for Inhibitors of RanGTP induced Rango (Ran-regulated importin-beta cargo) - Importin beta complex dissociation; Biochemical FRET Rango-importin beta, RanGTP-induced dissociation; Potency, µM (top dose mostly 46.1 µM), inactives show at the highest dose activity change, negative = inhibition; hit rate 0.071% among 340,000; AID 540253, 2011; calls by dose curve; note: % of control where 0% means no effect; nearly all actives have a fitted effect of over 45% in size
#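 Quantitative HTS using a FRET biosensor: 0.1 uM Rango, 0.25 uM importin beta, 0.6 uM Ran, 2 mM GTP, 0.2 uM RCC1 final, PBS with DTT, Tween-20 and BSA. Post-read taken 45 min after Ran addition.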
# * marks the source's active call; other numbers are inactive results; i = inactive; ? = inconclusive; · = no result given; [ ] = remark or other dose. Rows were chosen to be rich in hits. Some 2% of all compounds tested hit in one or more screens of this group. Unless noted, calls come from the whole dose curve; as a rule, active = well fitted curve in the direction sought with a large enough effect; inconclusive = small, poorly fitted or top-dose-only effect, or another doubt; inactive = no such curve, though single readings can be large; an effect the other way counts as inactive or inconclusive. Potency is the fitted concentration of half-maximal effect.
SMILES,aSyn rescue,S-ASM inh,Abeta rescue,TDP43 rescue,Rango complex inh,Rango dissoc inh
COc1ccc(C(=O)N2N=C(c3cccs3)CC2c2ccccc2O)cc1 (stereo not given),17.8µM*,-20.2%,i,27.6%,-0.8%,-10.6%
O=c1c2ccccc2nnn1CSc1ccccc1,4.2%,3.3%,i,16.5%,0.7%,11.4%
O=C(CN1CCSc2ccccc21)NCc1ccccc1F,9.9%,·,i,12.6µM*,·,·
COc1ccc(Nc2ncnc3scc(-c4ccc(OC)cc4)c23)cc1,1.0%,-16.6%,i,22.4µM*,-0.2%,?
S=c1[nH]nc(COc2ccc3ccccc3c2)o1,-6.9%,8.1%,i,11.2µM*,3.3%,-12.3%
O=C(Nc1cccc(F)c1)C1CCN(c2nc3ccccc3[nH]2)CC1,·,·,i,12.3%,·,·
COc1ccc(Cl)cc1Cn1c(C)c(C(=O)NCc2ccc(F)cc2)sc1=O,?,·,i,20µM*,·,·
CC1=C(C(=O)OCc2ccc(C)cc2)C(c2cccc(F)c2F)CC(=O)N1 (stereo not given),·,·,i,18.6%,·,·
O=C1COc2ccccc2N1Cc1ccc(Cl)cc1,26.4%,-2.0%,i,20µM*,2.7%,9.6%
c1ccc(-c2nc(-c3ccncc3)no2)cc1,2.5%,0.8%,i,4.7%,-3.8%,16.6%
O=C(CN1CCN(C(=O)c2c(F)cccc2F)CC1)Nc1ccccc1C(F)(F)F,7.8%,0.9%,i,15.8µM*,-0.3%,-2.0%
O=C(c1c[nH]c(C(=O)C(Cl)(Cl)Cl)c1)c1c(F)cccc1F,-13.2%,14.3%,i,-93.5%,2.2%,3.6%
Cc1csc(NC(=O)CSc2nc3ccccc3s2)n1,11.9%,-5.4%,i,25.1µM*,-1.8%,3.1%
CCn1nc(C)c2c(-c3ccccc3)cc(=O)n(C(C)C(=O)NCc3ccccc3OC)c21 (stereo not given),·,·,i,10µM*,·,·
CCc1cccc(NC(=O)CN(c2ccc(C)cc2)S(=O)(=O)c2cccs2)c1,·,·,i,0.0%,·,·
NC1=NC(=O)/C(=C\c2ccc(-c3ccccc3[N+](=O)[O-])o2)S1,-1.6%,·,·,·,·,·
CC(C)NS(=O)(=O)c1ccc2nc(NC(=O)c3cncc(Br)c3)sc2c1,·,·,i,8.0%[9.22 µM],·,·
Clc1cccc(-c2cc3nc(NCCOc4ccccc4)ccn3n2)c1,0.8%,·,i,-27.9%,·,·
CCn1c(=O)c2sccc2n2c(CCCC(=O)N3CCN(c4ccc(F)cc4)CC3)nnc12,·,·,i,9.4%,·,·
N#Cc1sc(NCc2cccc(Cl)c2)nc1Cl,19.1%,-12.0%,i,14.1µM*,3.7%,-1.7%
COc1cc(NCc2ccccc2O)c2ncccc2c1,?,0.6%,i,-4.1%,-3.4%,-5.6%
Clc1cccc(CNc2ccn3nc(-c4ccccc4)cc3n2)c1,?,·,?,12.6µM*,·,·
O=C(CC1N=C2c3ccccc3N=C(SCc3ccccc3F)N2C1=O)NCCc1ccccc1 (stereo not given),·,·,i,-4.1%,·,·
CCOC(=O)Cn1c(=O)n(CC2CCCO2)c2nc(-c3cc(OC)ccc3OC)nc(C(N)=O)c21 (stereo not given),0.5%,·,i,17.2%,·,·
CC(=O)NC(c1ccc(Cl)cc1Cl)c1ccc2cccnc2c1O (stereo not given),?,-3.9%,?,31.6µM*,2.8%,1.4%
SMILES,aSyn rescue,S-ASM inh,Abeta rescue,TDP43 rescue,Rango complex inh,Rango dissoc inh
Cc1ccc(S(=O)(=O)c2nnn3c2nc(N(C)Cc2ccccc2)c2cc(Cl)ccc23)cc1C,·,·,i,11.6%,·,·
FC(F)(F)c1cnc(Nc2ccc(N3CCOCC3)cc2)c(Cl)c1,3.3%,-3.1%,i,12.6µM*,4.6%,21.1%
CCN(CC)C(=O)c1ccc2c(c1)N(Cc1ccc(C(F)(F)F)cc1)C(=O)c1ccccc1S2,·,·,i,-2.8%,·,·
CC(C)(C)c1ccc(Oc2ccc(N)cn2)cc1,28.1%,12.6%,?,20µM*,-4.2%,19.3%
COc1ccccc1-c1nn2c(C3COc4ccccc4O3)nnc2s1 (stereo not given),·,?,i,10µM*,-0.2%,1.0%
CCOC(=O)c1c(S(=O)(=O)N2CCC(C(=O)Nc3ccc(C)cn3)CC2)c(C)n(C)c1C,·,·,i,?,·,·
CCCCn1c(=O)c(C(=O)OCC)c(O)c2ccccc21,6.9%,-0.8%,i,15.8µM*,-6.0%,38.4%
Cc1ccc(C2C=C(c3ccccc3OC(F)F)Nc3ncnn32)cc1 (stereo not given),11.5%,180.6%,i,12.6µM*,?,?
CCOc1ccc(CN2CCc3nc(Nc4ccc5c(c4)OCCO5)ncc3C2)cc1,·,·,i,-2.4%,·,·
O=C1C=C(c2ccc(-c3ccccc3)cc2)C[C@@H](c2ccc(F)cc2)C1,0.9%,-4.6%,i,0.0%,2.5%,-0.9%
Clc1cccc(CNc2ccn3nc(-c4ccc(OCc5ccccc5)cc4)cc3n2)c1,-4.9%,·,i,-3.3%,·,·
COc1ccc(Nc2nc(-c3sc(C)nc3C)cs2)cc1,-16.3%,-7.0%,i,20µM*,-3.0%,0.3%
Cc1nn(C)c2c1c(C(F)(F)F)cc(=O)n2C(C)C(=O)NCCc1ccc(Cl)cc1 (stereo not given),·,·,i,7.1%,·,·
N#Cc1ncc(C(F)(F)F)cc1Sc1ccc(N)cc1,6.6%,-3.0%,?,14.1µM*,?,18.1%
O=S(=O)(Nc1nc2ccccc2nc1Cl)c1ccc(F)cc1,-2.8%,22.0%,?,6.6%,-0.2%,-6.4%
Cc1ccc(-c2noc(/C=C/c3ccccc3)n2)cc1,-14.1%,14.0%,i,-16.1%,-3.2%,-10.6%
COc1ccc(CN(C)C(=S)Nc2ccc(Cl)cc2)cc1,-17.8%,-2.5%,11.2µM*,11.6%,0.0%,5.1%
O=C(c1ccc(F)cc1)C1CCN(C(=S)Nc2ccc(F)cc2)CC1,11.8%,-0.4%,?,22.4µM*,-1.0%,-2.9%
Oc1ccccc1/C=N/Nc1nccnc1Cl,14.1µM*,-6.3%,?,?,-2.5%,-9.5%
O=C(COC(=O)/C=C/c1ccc(Cl)cc1)NCCc1ccccc1,-1.1%,-1.8%,i,3.5%,4.2%,-15.0%
S=C(Nc1cccc2ccccc12)Nc1cccc2ccccc12,11.0%,1.0%,i,0.6%,0.3%,-0.3%
